We go through 24 compounds from PubChem BioAssay (NCATS).

Assay [1] has as its target Glutathione peroxidase 1 (Homo sapiens) (UniProt P07203). Description: Primary qHTS Assay for Inhibitors of Recombinant Selenoprotein Glutathione Peroxidase 1 (GPX1) (AID 1845191). Also: nearly all actives have a fitted effect of over 65% in size. The procedure, abridged:
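GR-coupled readout: NADPH consumption tracked by fluorescence, ex 340/em 450 nm, at t=0 and after 15 min at RT. Final mix 10 nM GPX1, 1 mM GSH, 0.5 mM CHP, 0.5 mM NADPH, 100 nM GR, 0.01% BSA, following 30 min enzyme–compound preincubation.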

The target of assay [2] is Phospholipid hydroperoxide glutathione peroxidase GPX4 (Homo sapiens) (UniProt P36969). Description: Primary qHTS Assay for Inhibitors of Recombinant Selenoprotein Glutathione Peroxidase 4 (GPX4) (AID 1845192). Also: nearly all actives have a fitted effect of over 65% in size. As to activity change, negative = inhibition: series mostly up to about 50 µM; % is scaled to controls: 0 for no effect and ±100 for the full control effect. The essentials: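 Steps: GPX4 plus compound, 30 min RT; add GR/GSH/NADPH master mix; start with cumene hydroperoxide; read 340/450 nm fluorescence at 0 and 15 min. Finals were 200 nM GPX4, 1 mM GSH, 0.5 mM CHP, 0.5 mM NADPH, 100 nM GR.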
(In qHTS, concentration-response curves come from the screen itself.)

For assay [3], the target named is Luciferin 4-monooxygenase (Photinus pyralis) (UniProt P08659). Description: Primary firefly luciferase (FLuc) qHTS assay for identification of artifact compounds. (AID 1845220). Also: nearly all actives have a fitted effect of over 60% in size.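 As to activity change, negative = inhibition: series mostly up to about 54 µM; plate controls were DMSO vehicle for no effect and no enzyme for full effect.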 The essentials: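 D-luciferin and ATP (10 uM each, final) in Tris acetate buffer pH 7.6 were incubated with compounds for 15 min at room temperature. The reaction was started with 10 nM Photinus pyralis luciferase and luminescence read after 5 min. Percent inhibition was fitted to a 4-parameter Hill equation.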

Assay [4] can be described thus: Primary fluorescence-based thiol-reactive (MSTI) qHTS assay for identification of artifact compounds. (AID 1845221). Also: nearly all actives have a fitted effect of over 65% in size. Also: potency is read from the fitted curve at half-maximal effect. The essentials: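 Curve-fitted percent inhibition (4-parameter Hill) derived from fluorescence, Ex 525/Em 598 nm, scaled with Acetyl-MSTI and MSTI; 1 h incubation at room temperature.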

Unmarked numbers belong to inactive results. Inconclusive results are not listed. Active and inactive are the calls of the source. Calls follow the shape of the dose curve; as a rule, active = well fitted curve in the direction sought with a large enough effect; inconclusive = small, poorly fitted or top-dose-only effect, or another doubt; inactive = no such curve, though single readings can be large; an effect the other way counts as inactive or inconclusive.

Chain of Glutathione peroxidase 1 (Homo sapiens) (P07203 whole entry, looked up): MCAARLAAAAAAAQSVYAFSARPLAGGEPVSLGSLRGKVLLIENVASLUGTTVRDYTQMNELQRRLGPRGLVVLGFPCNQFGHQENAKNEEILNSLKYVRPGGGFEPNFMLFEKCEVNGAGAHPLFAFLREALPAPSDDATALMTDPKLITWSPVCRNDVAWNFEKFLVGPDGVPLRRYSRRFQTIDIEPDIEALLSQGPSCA
Chain of Phospholipid hydroperoxide glutathione peroxidase GPX4 (Homo sapiens) (P36969 whole entry, looked up): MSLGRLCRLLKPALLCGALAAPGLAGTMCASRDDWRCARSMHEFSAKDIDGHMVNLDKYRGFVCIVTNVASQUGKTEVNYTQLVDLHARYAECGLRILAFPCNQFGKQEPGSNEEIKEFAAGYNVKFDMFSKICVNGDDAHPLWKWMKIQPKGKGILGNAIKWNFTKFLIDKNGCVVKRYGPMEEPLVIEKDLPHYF

As to `COc1ccccc1N1CCN(CCCCNC(=O)c2ccc(-c3cscn3)cc2)CC1`, the Potency entry in assay [1], in assay [2] and in assay [3] was “inactive” each time.
Consider `COc1c(O)cc2c(c1O)C(=O)O[C@H](C)[C@H]2O`, for which the Potency result in assay [1], in assay [2] and in assay [3] was “inactive” throughout.
Consider `COc1cc(Cc2cnc(N)nc2N)c(C(C)C)cc1OC`, for which the Potency result in assay [1], in assay [2] and in assay [3] was “inactive” throughout.
For `CC1(C(=O)O)CC[C@]2(C(=O)OC3OC(CO)C(O)C(O)C3O)CC[C@]3(C)C(=CCC4[C@@]5(C)CC[C@H](OC6OCC(O)C(O)C6OC6OC(CO)C(O)C(O)C6O)C(C)(C)C5CC[C@]43C)C2C1` (stereo not given in full), the Potency entry in assay [1] and in assay [2] was “inactive” each time. For the same compound, in assay [3], the activity change, negative = inhibition is 0.425% [at 11.6 µM].
On to `CCCCNc1nc(N)c2[nH]c(=O)n(Cc3ccc(OCCN(C)C)nc3)c2n1`, for which the Potency entry in assay [1], in assay [2] and in assay [3] was “inactive” each time.
In the case of `O=C(OCC1OC(Oc2ccc(O)cc2COC(=O)C2(O)C(O)CCC(=O)C2OC(=O)C2C=CCC2)C(OC(=O)C2C=CCC2)C(O)C1O)C1C=CCC1` (stereo not given), the Potency result in assay [1], in assay [2] and in assay [3] was “inactive” each time.
For the compound `COc1cc(C(O)C2COC(c3ccc(OC4OC(CO)C(O)C(O)C4O)c(OC)c3)C2CO)ccc1O` (stereo not given), the Potency entry in assay [1], in assay [2] and in assay [3] was “inactive” in each case.
`C=C1CC2C(C)(CCC(=O)O)C(C(C)(C)O)CCC2(C)C2(C(=O)OC)C(=O)C(C)(O)C(=O)C12C` (stereo not given): the Potency result in assay [1], in assay [2] and in assay [3] was “inactive” throughout.
Consider `O=C(/C=C/c1ccc(O)cc1)O[C@@H]1C[C@@](O)(C(=O)O)C[C@@H](O)[C@@H]1O`, for which the Potency result in assay [1], in assay [2] and in assay [3] was “inactive” in each case.
For `CCCCOc1nc(N)c2c(n1)N(Cc1cccc(CN3CCCC3)c1)CC(=O)N2`, the Potency result in assay [1], in assay [2] and in assay [3] was “inactive” in each case.
`COc1cc(C[C@@]2(O)CO[C@@H](c3ccc(O[C@@H]4O[C@H](CO)[C@@H](O)[C@H](O)[C@H]4O)c(OC)c3)[C@H]2CO)ccc1O`: the Potency entry in assay [1], in assay [2] and in assay [3] was “inactive” each time.
On to `Cc1[nH]c2ccccc2c1CC(=O)N[C@@H](Cc1ccccc1)C(=O)N(C)c1ccccc1`, for which the Potency result in assay [1], in assay [2] and in assay [3] was “inactive” in each case.
`CC(C)C(NC(=O)c1ccc(O)cc1)C(=O)N1CCCC1C(=O)Nc1c(O)cccc1C(=O)O` (stereo not given): the Potency entry in assay [1], in assay [2] and in assay [3] was “inactive” throughout.
`COc1cc2c(c(O)c1OC/C=C(\C)CC/C=C(/C)CCC=C(C)C)CN(C(CCC(=O)O)C(=O)O)C2=O` (stereo not given): the Potency entry in assay [1], in assay [2] and in assay [3] was “inactive” each time.
`Cc1c(C)c(NCC(=O)N(C)C2CCN(Cc3ccc(C(N)=O)cc3)CC2)c(C)c(C)c1N`: the Potency result in assay [1], in assay [2] and in assay [3] was “inactive” in each case.
Consider `C/C=C(/C)C(=O)OC1C(OC(C)=O)C23C(O)OC4(CCC5C6(C)CCC(OC7OC(C(=O)O)C(O)C(OC8OC(CO)C(O)C(O)C8OC8OC(C)C(O)C(O)C8OC8OCC(O)C(O)C8O)C7OC7OC(CO)C(O)C(O)C7O)C(C)(C)C6CCC5(C)C4(C)CC2OC(C)=O)C3CC1(C)C` (stereo not given), for which the Potency result in assay [1] and in assay [2] was “inactive” throughout. In addition, the outcome in assay [3] is “inactive [at 11.6 µM]”.
Turning to `C[C@H]1[C@H](C)CC[C@]2(C(=O)O)CC[C@]3(C)C(=CCC4[C@@]5(C)C[C@@H](O)[C@H](O)C(C)(C)C5CC[C@]43C)[C@H]12` (stereo not given in full), the Potency result in assay [1], in assay [2], in assay [3] and in assay [4] was “inactive” each time.
With `CSCC1OC(n2cnc3c(=O)[nH]cnc32)C(O)C1O` (stereo not given), the Potency entry in assay [1], in assay [2], in assay [3] and in assay [4] was “inactive” each time.
With `COc1cc2c(c(OC)c1O)C(c1ccc(O)cc1)C1C(=O)OC3C(COC(=O)C1=C2)OC(CO)(OC1OC(COC(=O)/C=C/c2ccc(OC4OC(C)C(O)C(O)C4O)cc2)C(O)C(O)C1O)C3O` (stereo not given), the Potency result in assay [1] and in assay [2] was “inactive” in each case. Moreover, the activity change, negative = inhibition in assay [3] is -10.6% [at 11.6 µM]. In assay [4], the Potency is 4.5 µM (active).
For the compound `CCN1CCN(C(=O)N[C@@H](C(=O)N[C@@H]2C(=O)N3[C@@H]2SC(C)(C)[C@@H]3C(=O)O)c2ccccc2)C(=O)C1=O`, the Potency result in assay [1], in assay [2], in assay [3] and in assay [4] was “inactive” throughout.
For the compound `CC(C)c1ccc2c(c1)C(O)CC1C(C)(C(=O)O)CCCC21C` (stereo not given), the Potency result in assay [1], in assay [2], in assay [3] and in assay [4] was “inactive” in each case.
On to `OC[C@H]1O[C@@H](OCCc2ccccc2)[C@H](O[C@@H]2OC[C@@H](O)[C@H](O)[C@H]2O)[C@@H](O)[C@@H]1O`, for which the Potency result in assay [1], in assay [2] and in assay [3] was “inactive” throughout. Also, the Potency in assay [4] is 4.12 µM (active).
Consider `O=C(/C=C/c1ccc(O)cc1)O[C@H]1[C@H](OC2CCCCC2O)O[C@H](CO)[C@@H](O)[C@@H]1O` (stereo not given in full), for which the Potency entry in assay [1], in assay [2] and in assay [3] was “inactive” each time. Moreover, the Potency in assay [4] is 4.12 µM (active).
Take `C/C=C1\[C@H](O[C@@H]2O[C@H](CO)[C@@H](O)[C@H](O)[C@H]2O)OC=C(C(=O)OCCc2ccc(O)cc2)[C@H]1CC(=O)OCCc1ccc(O)cc1`: the Potency entry in assay [1], in assay [2], in assay [3] and in assay [4] was “inactive” each time.
